From PubChem BioAssay
The list is not random: actives were taken first. Their share in the collection is about 6.2%.
KB-V1 cytotox: qHTS assay for MDR1-selective chemotherapeutics: Primary screen using the drug-selected MDR subline cells KB-V1. KB-V1 MDR cells viability, CellTiter-Glo, 72 h. Potency, µM (top dose mostly 46.1 µM), most hits filed as cytotoxic. 400,000 compounds, 3.4% hits. AID 1347076, 2019; also: % is scaled to controls: 0 for no effect and ±100 for the full control effect; nearly all actives have a fitted effect of over 60% in size
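KB-V1 cells (P-gp-expressing MDR subline of KB-3-1) in phenol-red-free DMEM with 10% FBS were exposed to library compounds over a concentration series for 72 h at 37 degrees C. Viability read by CellTiter-Glo luminescence; concentration-effect curves fitted after normalization.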
ATXN viability: Viability Counterscreen for Primary qHTS for Inhibitors of ATXN expression | 400,000 compounds, 0.49% hits | Potency, µM (series often up to 56.7 µM), hits mostly cytotoxic | S2 cells (HEK-293 line with an ATXN2-luciferase reporter) viability, CellTiter-Fluor protease fluorescence, 24 h; also: nearly all actives have a fitted effect of over 40% in size
KB-3-1 tox: qHTS assay for MDR1-selective chemotherapeutics: Primary screen using the parental adenocarcinoma cell KB-3-1; KB-3-1 viability, CellTiter-Glo ATP luminescence, 72 h; 400,000 compounds, 1.4% hits; AID 1347075, 2019; Potency, µM (series often up to 46.1 µM), hits mostly cytotoxic; also: % is scaled to controls: 0 for no effect and ±100 for the full control effect; nearly all actives have a fitted effect of over 60% in size
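KB-3-1 parental drug-naive adenocarcinoma cells in DMEM/10% FBS, incubated 72 h at 37 C with pin-transferred compounds across a concentration series. Viability by CellTiter-Glo luminescence; concentration-response curves fitted after normalization.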
ATXN2 expr inh: Primary qHTS for Inhibitors of ATXN expression; HEK-293 ATXN2-luciferase reporter, luminescence, 24 h; Potency, µM (top dose mostly 57 µM), for inactives: top-dose activity change, negative = inhibition, most hits filed as inhibitors; 360,000 compounds, 0.72% hits; also: % is scaled to controls: 0 for no effect and ±100 for the full control effect; nearly all actives have a fitted effect of over 55% in size
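qHTS (up to 57 uM final) was run with 24 h compound exposure of reporter cells at 37 °C. Each well was multiplexed: SteadyGlo luminescence measured ATXN2-luciferase expression after a fluorogenic Gly-Phe-AFC viability readout (25 uM final).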
HT1080 IDH1KD tx: qHTS for induction of synthetic lethality in tumor cells producing 2HG: qHTS for the HT-1080-IDH1KD cell line; HT-1080 IDH1 knockdown viability, ATP luminescence, 48 h; Potency, µM (top dose mostly 46.1 µM), without a hit: at the highest dose activity, negative = toxicity, most hits filed as cytotoxic; 360,000 compounds, 2% hits;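 also: 0% = DMSO wells and -100% = cell-free medium wells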
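Assay cells: HT-1080 with IDH1 knockdown, 750 per well, RPMI/5% FBS. Exposure: 48 h at 37 °C following 2 h pre-incubation. Read: CellTiter-Glo luminescence; fitted concentration-response, curve class assigned.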
HT1080NT lethal: qHTS for induction of synthetic lethality in tumor cells producing 2HG: qHTS for the HT-1080-NT fibrosarcoma cell line. Potency, µM (top dose mostly 46.1 µM), inactives show top-dose activity, negative = less viability, most hits filed as cytotoxic. 360,000 compounds, 1.6% hits. HT-1080-NT fibrosarcoma viability, CellTiter-Glo ATP luminescence, 48 h;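 also: NT is the 2HG producing partner of a matched IDH1 knockdown line; 0% = DMSO-treated cells and -100% = media-only wells without cells; nearly all actives have a fitted effect of over 55% in size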
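Viability by CellTiter-Glo luminescence after 48 h compound exposure at 37C of HT-1080-NT cells (750/well, RPMI, 5% FBS). % activity scaled between DMSO wells and medium-only wells, then curve-fitted and categorized by curve class.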
Active calls of the source: *; i = inactive; ? = inconclusive; · = not tested or not shown; [ ] = remark or other dose. Calls follow the shape of the dose curve; as a rule, active = well fitted curve in the direction sought with a large enough effect; inconclusive = small, poorly fitted or top-dose-only effect, or another doubt; inactive = no such curve, though single readings can be large; an effect the other way counts as inactive or inconclusive. Potency is read from the fitted curve at half-maximal effect.

SMILES	KB-V1 cytotox	ATXN viability	KB-3-1 tox	ATXN2 expr inh	HT1080 IDH1KD tx	HT1080NT lethal
COc1ccc(C2Nc3ccccc3C(=O)N2NC(C)=O)cc1OC (stereo unspecified)	i	?	i	-1%	6%	4%
c1csc(Cn2c(-c3cccs3)nc3ccccc32)c1	21µM*	i	?	2%	-11%	1%
CCC(C)NCCOCCOc1ccc(Cl)cc1Br (stereo unspecified)	i	i	i	-28%	?	21µM*
Cn1c(=O)c(-c2c(Cl)cccc2Cl)cc2cnc(Nc3cccc(C(=O)O)c3)nc21	·	·	·	51%	·	·
CCOc1ccc(-n2c(SCC(=O)Nc3cccc(Cl)c3)nc3c(oc4ccccc43)c2=O)cc1	i	i	i	3%	·	·
Fc1cccc(CCN2CCNC[C@@H]2c2ccccc2)c1	?	i	i	-4%	-4%	-11%
CCOC(=O)N1CCC(NC(=O)CS(=O)Cc2nc(-c3ccc(Cl)cc3)oc2C)CC1 (stereo unspecified)	i	i	i	·	?	18µM*
CCN(CC)S(=O)(=O)c1ccc2c(c1)N(CC(=O)NCc1ccccc1)C(=O)C1CCCCN21 (stereo unspecified)	i	i	i	11%	·	·
Cc1ccccc1C(=O)c1c[nH]c(C(=O)N2CCN(c3ccccc3F)CC2)c1	i	i	i	-3%	?	-25%
COc1ccc(-c2cc(C3CCN(Cc4cccc(C(F)(F)F)c4)CC3)[nH]n2)cc1	?	i	?	?	?	16µM*
CCOC(=O)Cn1c2c(c(=N)c3c1CCC3)CCC2	i	i	?	-10%	-23%	-4%
CCn1cc(C(=O)NCc2ccco2)c(=O)c2cc(S(=O)(=O)N3CCC(C)CC3)ccc21	5.8µM*	i	?	-26%	?	?
CCN1CCC(N(Cc2ccc(F)cc2)C(=O)Nc2cccc(C(F)(F)F)c2)CC1	i	i	i	28µM*	·	·
CN(C)CC(C)(C)CNc1nn2c(-c3ccccc3)nnc2cc1C1CCC1	·	·	·	0.77µM*	·	·
O=[N+]([O-])c1ccc(NS(=O)(=O)c2ccc(Cl)c(Cl)c2)cc1	?	?	?	?	18µM*	16µM*
COc1ccc2sc(N(CCCN(C)C)C(=O)c3ccc(S(=O)(=O)N(C)Cc4ccccc4)cc3)nc2c1	?	?	?	-34%	-3%	-9%
COc1ccc2c(c1)N(C)/C(=C/c1cccc[n+]1C)S2	i	?	1.6µM*	?	13µM*	?
Cc1ccc(S(=O)(=O)c2cn(C)c3cc(N4CCN(C)CC4)c(F)cc3c2=O)c(C)c1	i	i	i	?	?	21µM*
O=C(Cn1ncc(Cl)c(Cl)c1=O)NC1CCS(=O)(=O)C1 (stereo unspecified)	i	i	i	1%	2%	-5%
O=C(CN1CCCCC1)Nc1ccc(NC(=O)c2ccccc2Cl)cc1Cl	4.6µM*	i	23µM*	-3%	-1%	-1%
O=C(Cc1ccc2c(c1)OCO2)N1CCOc2ccc(CN3CCOCC3)cc2C1	·	i	·	·	·	·
COc1ccc2[nH]c(C(=O)N/N=C/c3ccc(OC)c(O)c3)cc2c1	9.2µM*	i	6.5µM*	35%	1.2µM*	0.58µM*
O=C(c1ccc(Cl)c(S(=O)(=O)N2CCOCC2)c1)N1CCN(c2ccccn2)CC1	i	i	i	·	8%	8%
COc1cc(=O)n2c(c1C(=O)NC(C)c1ccco1)CCN(Cc1ccccc1C(F)(F)F)CC2 (stereo unspecified)	·	i	·	·	·	·
CN1CCN(N)CC1	·	i	·	-4%	·	·
SMILES	KB-V1 cytotox	ATXN viability	KB-3-1 tox	ATXN2 expr inh	HT1080 IDH1KD tx	HT1080NT lethal
O=C(COc1ccccc1CNCc1ccccc1)Nc1ccccc1	i	?	i	-17%	11µM*	?
COc1ccc(OC)c(CC(=O)NC(c2ccccc2)c2ccccc2)c1	i	i	i	-4%	-13%	-8%
O=C1C=C(NCc2ccc(Cl)c(Cl)c2)CC1	i	i	?	-14%	?	-19%
c1ccc(-n2ncc3c(NCCCN4CCOCC4)ncnc32)cc1	i	·	i	·	11%	11%
COc1ccc(N2CC(NC(=O)c3cc4ccccc4o3)CC2=O)cc1OC (stereo unspecified)	i	i	i	-4%	·	·
CN(c1ccc(C(=O)Nc2cccc(O)c2)cc1)S(=O)(=O)c1ccccc1	·	?	·	7%	0%	-10%
Cc1ccc(S(=O)(=O)N2CCN(c3nc(C(N)=O)nc4ccccc34)CC2)cc1	·	·	·	·	18%	8%
COC(=O)N1CCN(c2ccc(Cl)c(Cl)c2)CC1	23µM*	i	?	-2%	6%	-2%
CCCCn1c(NC(=O)c2ccco2)c(S(=O)(=O)c2ccc(C)cc2)c2nc3ccccc3nc21	?	·	i	2%	-18%	?
COc1ccccc1NS(=O)(=O)c1cccc(NC(=O)Nc2ccccc2)c1	21µM*	i	?	-29%	-9%	-9%
Cc1nn2c(=O)cc(COC(=O)Cc3ccccc3)nc2s1	i	i	i	1%	·	·
COc1ccc(-c2cn3nc4c(nc3n2)CCCC4)cc1	?	·	?	16µM*	11%	7%
O=C(Nc1ccc([N+](=O)[O-])cc1)Nc1ccon1	6.5µM*	i	0.58µM*	-12%	0.73µM*	1.2µM*
N/C(=N\OC(=O)c1ccccc1Cl)c1ccccn1	i	i	?	16µM*	?	?
CO[C@H]1C[C@H](O[C@H]2[C@H](C)[C@@H](O[C@@H]3O[C@H](C)C[C@H](N(C)C)[C@H]3O)[C@@H](C)C[C@]3(CO3)C(=O)[C@H](C)[C@@H](O)[C@@H](C)[C@@H](C)OC(=O)[C@@H]2C)O[C@@H](C)[C@@H]1O	·	i	·	·	·	·
CCc1ccc(OCC(=O)Nc2cc(-c3ccc(C)cc3)no2)cc1	i	i	i	6%	·	·
